An excerpt weighted towards active compounds, which were near 3.3% of everything screened.
Calb FLC: affects C. albicans growth with fluconazole; C. albicans CaCi-2 (fluconazole-resistant clinical isolate) + fluconazole, Alamar Blue growth, 48 h; growth inhibition, % (test concentration not listed); actives 0.57% (n = 300,000);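 active means growth inhibition above about 58% in most replicates, limit read from the data, passing the limit was not always enough; inconclusive means exactly half the replicates above a set limit; inactive means most replicates below a set limit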;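 further: all wells also contain fluconazole at 8 µg/ml as a sub-toxic cotreatment; 0% = median of DMSO wells and 100% = median of geldanamycin control wells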
Cardio protect: modulators protecting cardiomyocytes from myocardial damage; H9c2 cardiomyocytes, H2O2 injury protection, ATPLite, 2 h; protection from H2O2 cell death, % at 20 µM; actives 0.63% (n = 360,000);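 active means compounds giving at least 50% protection of heart cells from peroxide-induced death in the single-dose screen, raw or plate-pattern-corrected value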;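 further: 0% = DMSO wells with peroxide and 100% = DMSO wells without peroxide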
Efflux pump mplx: antifungal efflux pump inhibition, Nile Red retention; S. cerevisiae Candida pump triplex; inhibition, % at 10 µM; actives 0.44% (n = 330,000); AID 485275;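 active means plate passing quality check with inhibition over a set limit, or well fluorescence over plate mean plus 4 SD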;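 further: Nile Red retained in pooled yeast measured as flow cytometry median fluorescence; 0% = buffer negative control and 100% = Enniatin B positive control; higher means more Nile Red kept so more efflux inhibition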
PHOSPHO1 inh: PHOSPHO1 (human) inhibition. Q8TCT1. recombinant PHOSPHO1, absorbance phosphatase assay. inhibition, % at 13.3 µM. actives 1.1% (n = 290,000). AID 1565; in the data active means inhibition above about 60%
Target sequence (Q8TCT1 whole entry, looked up): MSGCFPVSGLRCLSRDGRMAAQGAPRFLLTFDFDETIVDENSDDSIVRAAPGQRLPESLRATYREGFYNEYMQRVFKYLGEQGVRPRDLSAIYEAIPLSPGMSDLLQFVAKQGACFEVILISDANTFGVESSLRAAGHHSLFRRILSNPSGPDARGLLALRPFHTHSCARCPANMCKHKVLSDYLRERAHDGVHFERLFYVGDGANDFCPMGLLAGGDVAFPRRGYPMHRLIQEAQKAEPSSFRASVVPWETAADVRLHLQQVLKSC
Cl transport mod: KCC2 (human) Cl- transport modulation; AID 1456; KCC2 cells, thallium flux FluoZin-2 fluorescence; B-score of Tl+ flux slope (higher = more flux/activation; lower = inhibition) at 10 µM; Q9H2X9; actives 2.2% (n = 190,000);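 active means thallium flux slope and its plate-corrected score both differing from the plate sample mean at a set confidence after two filtering rounds, in either direction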;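 further: slope of fluorescence scaled to starting intensity during 10 to 20 s after thallium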
KCC2 sec1: confirmation of human KCC2 transport modulators. HEK293-KCC2, thallium flux, FluoZin2 fluorescence; active compounds read high. shares compounds with Cl transport mod. normalised thallium flux (F/F0 slope) at 10 µM. actives 15% (n = 3,700);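 active means thallium flux slope above the same plate's solvent-only control mean plus 3 SD; inconclusive means the two replicate wells disagree; inactive means no significant difference from solvent-only control wells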
KCC2 bumet counter: bumetanide-insensitive thallium flux in KCC2 cells with ouabain, counter-screen. shares compounds with Cl transport mod. HEK293-KCC2 + bumetanide/ouabain, thallium flux FluoZin2; active compounds read high. normalized thallium flux at 10 µM. actives 49% (n = 3,700). AID 1714;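 active means thallium entry rate above the same plate's blocked-transporter control wells by more than 3 SD; inconclusive means the two repeat wells disagree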;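 further: raw slope of fluorescence over initial fluorescence between 10 and 20 s after thallium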
KCC2 secondary2: confirmation of human KCC2 transport modulators. normalized thallium flux at 10 µM. AID 1715. actives 23% (n = 3,700). HEK293-KCC2, thallium flux FluoZin2 fluorescence; actives lie on both sides; F/F0 rise rate, 10–20 s post-thallium. shares compounds with Cl transport mod;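 active means thallium flux slope more than 3 SD above or below the plate's solvent-only control mean, mostly below; inconclusive means the two repeat wells disagreed; inactive means no significant shift from solvent-only controls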;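 further: raw slope with 0.1% DMSO as baseline and bumetanide as block control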
HEK counter1: parental HEK flux effect, counter-screen | shares compounds with Cl transport mod | HEK293 parental cells, thallium flux FluoZin2, ouabain; baseline-ratio fluorescence slope, 10–20 s after thallium | thallium flux rate (normalised fluorescence) at 10 µM | actives 46% (n = 3,700);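 active means thallium flux rate significantly above the same plate's solvent-only control wells, beyond their mean plus 3 SD; inconclusive means the two replicate wells gave conflicting results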
KCC2 retest ouab: KCC2 (human) modulation, ouabain retest | shares compounds with Cl transport mod | HEK293-KCC2, thallium flux FluoZin2 fluorescence; bidirectional: low = inhibitor, high = activator | raw Tl+ flux slope (below DMSO = inhibition, above = activation) at 10 µM | actives 48% (n = 3,700) | AID 1717;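 active means thallium flux slope beyond 3 SD from same-plate DMSO control mean in most replicates, usually higher, sometimes lower; inconclusive means repeat tests gave conflicting results; inactive means no significant difference from controls in most replicates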;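 further: slope of initial-normalized fluorescence between seconds 10 and 20 after thallium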
HEK293 Tl flux2: parental HEK flux effect, counter-screen 2; actives 33% (n = 3,700); shares compounds with Cl transport mod; HEK293 parental, thallium flux FluoZin-2 fluorescence slope; thallium flux slope at 10 µM;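 active means thallium flux slope above the same plate's solvent-control mean plus 3 SD in both duplicate wells; inconclusive means duplicate wells that disagreed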;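 further: run without ouabain in cells lacking the KCC2 cotransporter; slope of fluorescence scaled to its starting value between 10 and 20 s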
Active calls of the source: *; u = inconclusive; x = no result shown.

SMILES	Calb FLC	Cardio protect	Efflux pump mplx	PHOSPHO1 inh	Cl transport mod	KCC2 sec1	KCC2 bumet counter	KCC2 secondary2	HEK counter1	KCC2 retest ouab	HEK293 Tl flux2
O=C(CSc1ncnc2c1oc1ccccc12)N1CCCc2ccccc21	15	-19	0	4	x	0.0065	0.0053	0.029	0.0056	0.016*	0.0098
Cc1ccccc1NC(=O)c1ccc2ccccc2c1	-1	-7	0	19	x	x	x	x	x	x	x
CCc1nc2c(c(=O)[nH]1)C1(CCCC1)Cc1ccccc1-2	-8	5	0	50	x	0.0096	0.0059	0.033	0.0074	0.023	0.01
O=c1c2cc(Br)ccc2[nH]c(=S)n1Cc1cccnc1	-1	7	0	-62	5.4*	u	0.025*	0.034	0.014*	0.029	0.012*
O=C(NCCO)/C(=C/c1ccc(Br)cc1)NC(=O)c1cccs1	-7	3	0	7	x	0.0084	0.0068	0.03	0.0067	0.02	0.0098
CCOC(=O)c1cn(CC)c2cc(N3CCN(C)CC3)c(F)cc2c1=O	-3	5	0	29	x	x	x	x	x	x	x
O=C(Cc1csc(Nc2nc(=S)[nH]c3ccccc23)n1)NCCCN1CCN(c2ccccc2F)CC1	5	-12	0	9	20*	0.014*	0.051*	0.041*	0.039*	0.062*	0.016*
N#Cc1nc(-c2ccco2)oc1N1CCN(Cc2ccccc2)CC1	1	1	0	-5	x	0.0081	0.006	0.026*	0.0069	0.028*	0.0098
CCC(NC(=O)C1CCCC1)c1ccccc1 (centres undefined)	2	4	0	x	x	x	x	x	x	x	x
CCCCNC(=S)N/N=C/c1ccccc1F	-25	-14	0	-14	7.2*	0.011	0.038*	0.033	0.019*	u	0.012*
O=C(COC(=O)c1ncc(Cl)c(Cl)c1Cl)Nc1ccc(Cl)cn1	0	-7	0	x	x	x	x	x	x	x	x
S=c1nc2ccccc2c2nc(-c3ccccc3)[nH]n12	u	1	0	56	32*	0.03*	0.046*	0.036	0.013*	0.041*	0.017*
Cc1ccc(S(=O)(=O)NCC(=O)OCN2C(=O)c3ccccc3C2=O)cc1	2	x	0	1	-0.79	0.0093	0.006	0.032	0.0072	0.019	0.011
COc1ccccc1NC(=S)N1CCc2cc(OC)c(OC)cc2C1	26	4	0	1	-0.038	x	x	x	x	x	x
Cc1ccc(-c2csc3nc(SCC(N)=O)n(Cc4ccccc4)c(=O)c23)cc1	22	-5	0	-9	6.7*	0.011	0.021*	0.033	0.028*	0.026*	0.012
COc1ccc(CN2CCCC(C(=O)c3ccc4c(c3)OCO4)C2)c(F)c1 (centres undefined)	-28	-6	0	29	x	x	x	x	x	x	x
Cc1cccc(/C=C2\Sc3ccc(C(=O)N4CCC(C)CC4)cc3N(C)C2=O)c1	3	-7	0	19	x	x	x	x	x	x	x
CCCOc1ccc(C(=O)NNC(=S)NC(=O)c2ccco2)cc1	78*	24	0	-65	97*	0.007	0.0048	0.084*	0.086*	u	0.084*
COc1ccc(NC(=S)NC(=O)/C=C/c2ccco2)cc1	-12	-3	0	37	4.4*	0.01	0.016*	0.037	u	u	0.012
Cc1cc(=O)[nH]c(N2CCOCC2)n1	6	-4	0	32	1.8	x	x	x	x	x	x
Cc1ccc(/C=C2/Sc3ccccc3N(CC(=O)NCCCOC(C)C)C2=O)cc1	1	-4	0	3	-3.3*	0.0099	0.0064	u	0.0066	0.014*	0.01
Cc1cccc(N(Cc2ccccc2)C(=O)CSC(C)C(=O)Nc2cc(C)on2)c1 (centres undefined)	7	-7	0	x	x	x	x	x	x	x	x
CCCCCC(=O)Cc1cc(O)cc2c1C(=O)Oc1cc(O)c(C(=O)O)c(CCCCC)c1O2	-6	x	0	8	-1.6*	u	0.0046	0.026*	0.008	u	0.011
COc1ccc(NC(=O)CS(=O)(=O)c2cn(CC(=O)N3CCCC3)c3ccccc23)c(OC)c1	x	8	0	29	x	x	x	x	x	x	x
N#C/C(=C(/O)c1cccc(F)c1)c1nc2ccccc2s1	-2	-16	0	2	-3*	0.0089	0.006	u	0.0077	0.016*	0.011
SMILES	Calb FLC	Cardio protect	Efflux pump mplx	PHOSPHO1 inh	Cl transport mod	KCC2 sec1	KCC2 bumet counter	KCC2 secondary2	HEK counter1	KCC2 retest ouab	HEK293 Tl flux2
COC(C[C@@H]1O[C@@H]1[C@H](O)[C@H](C)OCc1ccccc1)OC	-6	1	x	31	x	0.015	0.004	0.03	0.0073	0.016	0.011
CC(=O)NC1=NN(C(C)=O)C2(S1)C(=O)N(C(C)C)c1ccc(C)cc12 (centres undefined)	-2	-7	0	15	x	0.0067	0.0049	0.029	0.0082	0.019	0.011
C=CCN(c1ccc(OC)cc1)S(=O)(=O)c1ccc(Cl)c(C(=O)OCC(=O)NC2CC2)c1	-11	-7	0	9	-3.8*	0.0093	0.0071	u	0.006	0.014*	0.0097
O=C1CCC(=O)N1c1ccc(NC2CCN(Cc3ccccc3)CC2)c([N+](=O)[O-])c1	-3	4	0	12	-5.9*	0.0072	0.0061	0.025*	u	0.024	0.011
COc1ccccc1C(=O)NC(=O)COC(=O)c1nc2nc(C)cc(C)n2n1	4	4	0	x	x	x	x	x	x	x	x
CN(CCc1ccccc1)C(=O)c1ccc(NC(=O)Cc2cccc(NC(=O)C3CCN(C(=O)c4ccccc4)CC3)c2)cc1	x	-6	x	x	x	x	x	x	x	x	x
S=c1[nH]nc(-c2ccccn2)n1/N=C/c1ccc(Cl)c(Cl)c1	4	6	0	16	41*	0.0056	0.11*	0.054*	0.041*	0.067*	0.031*
Cc1ccc(-c2nnc(SCC(=O)NC3CCCC3)n2C)cc1	-4	0	0	49	x	x	x	x	x	x	x
CCCN(CCC)C(=S)NC(=O)c1ccc(-c2ccccc2)cc1	-6	20	0	40	x	x	x	x	x	x	x
COc1ccc(OC)c(NC(=O)c2ccc(NC3=NC4CS(=O)(=O)CC4S3)cc2)c1 (centres undefined)	-15	2	0	18	x	x	x	x	x	x	x
